Not all results are given here.
aSyn 5UTR act: Activators working through SNCA 5'UTR binding (MLPCN) | AID 1814 | activity score, % (tested at 7.5 µM), hits read low | alpha-synuclein 5'UTR reporter, activators screen | hit rate 7.1% among 300,000; in the data active means activity score below about -60%
* = called active by the depositor.

SMILES	aSyn 5UTR act
O=C(Nc1cccc(-c2csc(Nc3ccc(Cl)cc3)n2)c1)c1cc([N+](=O)[O-])cc(C(F)(F)F)c1	-72*
N/C(=N\OC(=O)c1cccc(Br)c1)c1ccccn1	72
CC(C)(O)C#Cc1ccc(C(=O)NC2CCCCC2)s1	-98*
Cc1cccc(NC(=O)c2ccc3nccnc3c2)n1	-76*
O=C(/C=C/Nc1ccccc1)c1ccc(Cl)cc1Cl	-122*
Cc1cc(C)c2nc3sc(C(=O)N4CCOCC4)c(N)c3cc2c1	88
Clc1ccc(-c2nnsc2SCc2ccccc2)cc1	-75*
O=C(NCC1CCCO1)c1ccc(N2CCCCC2)nc1 (stereo unspecified)	-83*
COc1cccc(/C=N/NC(=O)c2ccoc2C)c1	-125*
O=C(Nc1nnc(CCc2ccccc2)s1)c1cccs1	-80*
O=C(Nc1ccccc1Br)c1ccc(OC(=S)N2CCOCC2)cc1	-192*
O=C(N/N=C/c1c[nH]c2ccccc12)C1COc2ccccc2O1 (stereo unspecified)	76
CC(=O)c1cccc(NC(=O)CN2C(=O)COc3ccc(S(=O)(=O)N4CCOCC4)cc32)c1	73
O=C(Cn1cnc2c(oc3ccccc32)c1=O)c1ccccc1	-106*
Cc1nc(SCC(=O)Nc2nc3ccccc3s2)c(C#N)c(C)c1C	100
Cc1ccc(NC(=O)O/N=C/c2ccc(N(C)C)cc2)cc1	-71*
CC(=O)c1cccc(Nc2c3c(nc4ccccc24)CCC3)c1	75
COc1ccc(OCCC(=O)N2CCCCC2)cc1	-63*
Cc1cc(C(=O)CSc2ccc3c(c2)OCCO3)c(C)n1C1CC1	-126*
O=C(NCC1COc2ccccc2O1)c1ccccc1 (stereo unspecified)	-137*
O=C(Nc1ccc(NC(=O)C2CC2)nc1)c1ccco1	-121*
Cc1ccc(Nc2nc(COC(=O)C3CC3)cs2)cc1	-105*
COc1ccc(C(=O)O/N=C(\N)c2ccc(OC)c(OC)c2)c(OC)c1	-96*
Cc1cc(C)nc(NC(=O)CSc2nc3ccccc3s2)n1	-203*
CCC(C)N1C(=O)S/C(=C/c2ccc3c(c2)n(C)c(=O)n3C)C1=O (stereo unspecified)	-69*
SMILES	aSyn 5UTR act
CCCCCc1ccc(-c2nnc(N)s2)cc1	-98*
CCc1ccc(O)c(N=Cc2ccccc2O)c1	-70*
Cc1cc(C)nc(NC(=O)Nc2ccc(F)cc2F)n1	-112*
CSc1cccc(NC(=O)c2[nH]c(C)c(C(C)=O)c2C)c1	-139*
O=C(N/N=C/c1c(O)ccc2ccccc12)c1[nH]ncc1Br	106
CN(C)CCN(C(=O)c1ccc(N2C(=O)CCC2=O)cc1)c1nc2cc3c(cc2s1)OCCO3	-75*
N=c1oc2cc(O)ccc2cc1C(=O)Nc1ccc(Cl)cc1	-126*
Cc1c(OCC(=O)NC2CC(C)(C)NC(C)(C)C2)ccc2c1oc(=O)c1ccccc12	-107*
O=[N+]([O-])c1ccc(N/N=C/c2ccccc2O)cc1	-165*
CC(C)c1nc2sc3ccccc3c(=O)c2c(=O)n1Cc1ccccc1	54
Cc1ccc(-c2cc(=O)c3ccccc3[nH]2)cc1	-77*
Cc1ccnc(NC(=O)c2ccc([N+](=O)[O-])s2)c1	-238*
CC(C)c1ccc(NC(=S)NN2CCOCC2)cc1	-135*
N=c1c(C(=O)NCCN2CCOCC2)cc2c(=O)n3ccccc3nc2n1CCc1ccccc1	-83*
COc1cccc(/C=C/c2ccccn2)c1O	-98*
COc1ccc(C(=O)NOCc2ccccc2)cc1	-74*
O=C(/C=C/c1ccco1)Nc1nc(-c2ccc(F)c(F)c2)cs1	-100*
CC(=O)c1ccc(NC(=O)Nc2ccc([N+](=O)[O-])cc2)cc1	-148*
CCOCC(=O)Nc1cc(C(=O)Nc2cc(C)cc(C)c2)ccc1Cl	-66*
CCC1CCc2c(sc(NC(=O)c3cnccn3)c2C(N)=O)C1 (stereo unspecified)	-86*
CC(/C=N/NC(=O)c1nnn(-c2nonc2N)c1C(C)C)=C\c1ccccc1	-81*
COc1cc(NC(=O)n2ncc3cc(Cl)ccc32)cc(OC)c1	-186*
Cc1sc(NC(=O)/C=C/c2ccco2)c(C(=O)O)c1C	-118*
Cc1ccc(-n2c([S-])c(C(=O)Nc3ccc(OC(F)F)cc3)[n+]3ccc(C(=O)NCCO)cc23)cc1C	-72*
CCOC(=O)c1c(NC2=NS(=O)(=O)c3ccccc32)sc2c1CCCCC2	-63*
SMILES	aSyn 5UTR act
CC(=O)Nc1cc(-c2ccc(F)cc2)[nH]n1	-77*
c1ccc(-c2nccc(-c3ccc4c(c3)OCO4)n2)cc1	-105*
CCc1ccc2oc(C(=O)Nc3cccnc3)c(C)c2c1	-220*
Cn1c(SCc2cccc(F)c2)nnc1-c1ccccn1	-142*
COc1ccc(NC(=S)Nc2ccccn2)c(OC)c1	-153*
Cc1ccc(OCc2nc(-c3ccccn3)no2)cc1	-64*
COc1ccccc1-n1cc2c([N+](=O)[O-])cc([N+](=O)[O-])cc2n1	-69*
Cc1ccc(NC(=O)c2ccc(S(=O)(=O)NCc3ccco3)cc2)nc1	-131*
CCN1C(=O)/C(=C2/C=Cc3ccccc3N2C)OC1=S	-200*
CCNC(=S)/N=C(\N)Nc1nc(C)c2cc(C)ccc2n1	-207*
Cc1nn(-c2ccccc2)cc1C(=S)Nc1ccccc1	-171*
CCCc1ccc2oc(C(=O)N3CCCC3)c(C)c2c1	-179*
COc1ccc(CNc2ccc3c(c2)CCC3)cc1Br	-105*
O=C(Nc1cccc(-c2cn3ccccc3n2)c1)c1cc2ccccc2oc1=O	-100*
CC(C)/C=C1\CC/C(=C\c2cccnc2)C1=O	-62*
O=C(CS(=O)(=O)c1ccccc1)N1CCc2ccccc21	-107*
O=[N+]([O-])c1ccc(O)c(-c2cc(C(F)(F)F)nc(-c3ccccc3)n2)c1	90
COCCn1c(C)cc(C(=O)CSc2nc3ccccc3s2)c1C	53
CC1Sc2ccc(C(=O)OCc3ccccc3Cl)cc2NC1=O (stereo unspecified)	-147*
O=C(Nc1cccc(O)c1)c1c(O)c2ccccc2[nH]c1=O	-92*
Cc1ccc(Nc2nnc(SCC(=O)Nc3cccc(S(=O)(=O)N4CCCCC4)c3)s2)cc1	-119*
CCOC(=O)c1ccc(N2Cc3ccccc3C2=NC(=O)c2cccc([N+](=O)[O-])c2)cc1	-212*
Nc1ccccc1NC(=O)c1ccccc1	-154*
O=C(CC12CC3CC(CC(C3)C1)C2)NC(=S)NCc1ccccc1	52
Cc1c(Cl)cccc1N=Cc1ccc([N+](=O)[O-])s1	-89*
SMILES	aSyn 5UTR act
COc1ccc(Cc2nc3ccc(C(=O)NCC(C)(C)OC)cc3o2)cc1	-116*
NC(N)=N/N=C/c1ccc(OCc2ccccc2)cc1	-70*
CN1CCc2c(sc3c2C(=O)NC(c2cccc(OC(=O)c4cccs4)c2)N3)C1 (stereo unspecified)	-108*
CCc1cc2c(C)ccc(C)c2nc1SCC(=O)Nc1cc(C)on1	55
COc1ccc(-c2csc(N)n2)cc1	-101*
N/C(=N\OC(=O)c1ccc2c(c1)OCO2)c1cccc([N+](=O)[O-])c1	-133*
Cn1c(SCC(=O)c2ccccc2)nnc1-c1ccccn1	-128*
O=C(OCc1ccccc1)N1CCc2ccccc21	-119*
COc1cccc(NC(=O)NCc2ccccc2Cl)c1	-73*
COc1ccc(OCC(=O)Nc2ccc(OC)c(S(=O)(=O)N3CCCCC3)c2)cc1	-96*
CNC(=O)c1ccc(-c2ccc(OC)cc2)s1	-151*
COc1ccccc1C(=O)Nc1nsc(-c2ccccc2)n1	-152*
c1ccc(-c2noc(-c3ccc4c(c3)OCO4)n2)nc1	91
Cc1ccccc1/C=C/c1nc2ccccc2c(=O)[nH]1	-324*
Cc1cc(C(=O)Nc2ccc(Cl)cc2)c(C)n1-c1ccccc1	87

Assay outcomes (PubChem)
